The full list was thinned out, with hits kept by preference.
miR122 inh = miR-122 sensor activation | Huh7 psiCHECK-miR122 Renilla luciferase sensor, 48 h | activation, % at 12.5 µM | 340,000 compounds, 0.14% hits | AID 623901;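 active = mean activation of 30% or more, with every replicate also reaching 30%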;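 note: 0% = median of neutral control wells and 100% = median of positive control wells; higher luciferase signal means stronger suppression of miR-122 activity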
Numbers without * were called inactive.

SMILES	miR122 inh
CO[C@H]1CN(C)C(=O)c2cc(NC(=O)c3ccc(F)cc3)ccc2OC[C@H](C)N(C)C[C@H]1C	1
CC(C)N(C[C@@H]1N[C@@H](CO)[C@@H]1c1ccccc1)S(=O)(=O)c1ccccc1	67*
C[C@H]1CN([C@@H](C)CO)C(=O)c2cc(C#Cc3cccnc3)cnc2O[C@H]1CN(C)S(C)(=O)=O	-1
CCCNC(=O)C[C@H]1CC[C@H]2[C@@H](COc3ccc(NC(=O)c4cc(F)cc(F)c4)cc3C(=O)N2C)O1	53*
C/C=C/c1ccc([C@H]2[C@H](CO)N(c3nc(CC)cs3)[C@H]2CNC(C)C)cc1	-133
C[C@H](CO)N1C[C@H](C)[C@H](CN(C)C(=O)C2CCCCC2)Oc2ncc(-c3cccc(C#N)c3)cc2C1=O	-2
CN(C[C@H]1N[C@@H](CO)[C@H]1c1ccc(-c2ccccc2)cc1)C(=O)C1CCC1	42*
CO[C@@H]1CN(C)C(=O)c2cc(NC(=O)Cc3ccccc3)ccc2OC[C@@H](C)N(C)C[C@H]1C	-6
NC(=O)C1CCN(C2=C(Cl)C(=O)c3ccccc3C2=O)CC1	70*
O=C(c1cc([N+](=O)[O-])ccc1N1CCOCC1)N1CCN(c2ccccc2)CC1	-90
COc1ccc(NC(=O)N(C)C[C@@H]2Oc3ncc(C4=CCCC4)cc3C(=O)N([C@@H](C)CO)C[C@@H]2C)cc1	2
C[C@H](CO)N1C[C@H](C)[C@H](CN(C)Cc2ccccc2F)Oc2ncc(-c3ccccc3F)cc2C1=O	-8
C[C@@H]1CN([C@@H](C)CO)C(=O)c2cc(-c3cccc(C#N)c3)cnc2O[C@H]1CN(C)Cc1ccccc1	7
Cc1nn(C)cc1NC(=O)C[C@@H]1CC[C@@H]2[C@@H](COc3ccc(NC(=O)Nc4cccc(Cl)c4)cc3C(=O)N2C)O1	48*
C[C@H](CO)N1C[C@H](C)[C@H](CN(C)C(=O)CN(C)C)Oc2cc(C#CCN(C)C)ccc2S1(=O)=O	3
CCCC(NS(=O)(=O)c1ccc(Br)cc1)C(=O)O (stereo not drawn)	36*
C[C@H]1CN([C@@H](C)CO)C(=O)c2cc(-c3cccc(F)c3)cnc2O[C@H]1CN(C)S(C)(=O)=O	6
COc1ccccc1-c1cnc2c(c1)C(=O)N([C@@H](C)CO)C[C@H](C)[C@@H](CN(C)C(=O)c1ccccc1)O2	-5
C[C@@H]1CN([C@H](C)CO)S(=O)(=O)c2ccc(-c3ccccc3)cc2O[C@H]1CN(C)C(=O)CN(C)C	-8
COCC(=O)Nc1ccc2c(c1)OC[C@@H](C)NC[C@@H](C)[C@H](OC)CN(C)C2=O	1
CO[C@H]1CN(C)C(=O)c2cc(NC(=O)C3CCOCC3)ccc2OC[C@@H](C)N(C)C[C@@H]1C	-4
C[C@H]1CN([C@@H](C)CO)C(=O)c2cccc(NC(=O)C3CC3)c2O[C@@H]1CN(C)Cc1ccc(C(F)(F)F)cc1	-113
C[C@@H]1CN([C@@H](C)CO)S(=O)(=O)c2ccc(-c3ccncc3)cc2O[C@H]1CN(C)Cc1ccccn1	1
C[C@@H]1CN([C@H](C)CO)C(=O)c2cc(Br)cnc2O[C@H]1CN(C)C(=O)c1cccnc1	-1
C[C@@H]1CN([C@@H](C)CO)S(=O)(=O)c2ccc(C#Cc3cccnc3)cc2O[C@@H]1CN(C)C(=O)C1CC1	-5
SMILES	miR122 inh
CN1CCN(c2ccc(Cl)cc2NC(=O)c2ccc(S(=O)(=O)N3CCCCCC3)cc2)CC1	40*
COc1ccc(NC(=O)N(C)C[C@@H]2Oc3ncc(-c4cc5ccccc5o4)cc3C(=O)N([C@H](C)CO)C[C@@H]2C)cc1	8
Cc1sc(NC(=O)c2ccccc2)c(C(c2ccc(Cl)cc2)N2CCN(CCO)CC2)c1C (stereo not drawn)	-95
CCCNC(=O)C[C@@H]1CC[C@@H]2[C@H](COc3ccc(NC(=O)Nc4c(C)noc4C)cc3C(=O)N2C)O1	-258
COCC(=O)N(C)C[C@@H]1Oc2cc(-c3cccc(F)c3)ccc2S(=O)(=O)N([C@H](C)CO)C[C@H]1C	-3
C[C@@H]1CN([C@@H](C)CO)C(=O)c2cc(-c3cccc(F)c3)cnc2O[C@@H]1CN(C)Cc1ccncc1	1
Cc1cccc(C)c1NC(=O)CSCC(=O)c1ccc(O)c(O)c1	35*
COc1ccc(-c2cnc3c(c2)C(=O)N([C@H](C)CO)C[C@@H](C)[C@@H](CN(C)C(=O)Cc2ccccc2)O3)cc1	0
CO[C@H]1CN(C)C(=O)c2cc(NC(=O)Cc3ccccc3)ccc2OC[C@H](C)N(C)C[C@H]1C	-3
C[C@H](CO)N1C[C@H](C)[C@H](CN(C)C(=O)Nc2ccccc2)Oc2ncc(-c3cc4ccccc4o3)cc2C1=O	8
COCC(=O)N(C)C[C@H]1Oc2ncc(/C=C/c3ccccc3)cc2C(=O)N([C@@H](C)CO)C[C@@H]1C	-3
C[C@H](CO)N1C[C@H](C)[C@H](CN(C)C(=O)c2cccc(F)c2)Oc2ncc(/C=C/c3ccccc3)cc2C1=O	-3

Source: PubChem (Broad Institute)
